# The supplement of paper PMC10849652
# Of roughly 7,900 targets only a part is listed; those with a hit were picked by preference. About 0.6% of all pairs of compound and target were hits. Values without a mark were called inactive.
# Experiments:
# Assay in all cases: log2 fold change, soluble protein after heating vs DMSO (PISA); higher = thermal stabilisation; K562 cells, 10 uM, 30 min; active = over 0.2 and 3.5 SD of the protein, either way, in both replicates (recomputed)
# [1] = compound: C#Cc1cccc(Nc2ncnc3cc(OCCOC)c(OCCOC)cc23)c1 [erlotinib]
# In short: (§1)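 For each measurement, 10 μM compound was applied for 30 min to K562 cells at 2×10^6 cells/mL. Aliquots were heated for 3 min across 48°C-58°C, pooled, and extracted in PBS with 0.5% NP-40 at 4°C; the supernatant after 21,000xg for 90 min was soluble protein. This was quantified by TMTpro 16plex LC-MS/MS with channel sums equalised, and thermal stability was reported relative to control samples from duplicates, on a log2 fold-change scale.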
# [2] = compound: C/C(=N\NC(=O)C1=CC(=CC=C1)S(=O)(=O)N2CCOCC2)/C3=C(C=CC(=C3)Cl)O
# In short: as §1
# [3] = compound: C1=CC(=CC=C1C2=NC3=C(N2)C=C(C=C3)C(=O)N)OC4=CC=C(C=C4)Cl
# In short: as §1
# [4] = compound: C1=CC2=C(C=CC(=C2)/C=C\3/C(=O)NC(=NCC4=CC=CS4)S3)N=C1
# In short: as §1
# [5] = compound: C1=CC=C2C(=C1)C3=NNC4=CC=CC(=C43)C2=O
# In short: as §1
# [6] = compound: C1CCN(C1)C(=O)NC2=CC=CC(=C2)NC3=NC=C(C(=N3)NCCC4=CN=CN4)Br
# In short: as §1
# [7] = compound: C1CN(CCC1(CC2=CC=C(C=C2)Cl)N)C3=NC=NC4=C3C=CN4
# In short: as §1
# [8] = compound: CC(=O)c1cnc2ccc(-c3cc(Cl)c(O)c(Cl)c3)nc2c1N[C@H]1CC[C@H](CN(C)C)CC1
# In short: as §1
# [9] = compound: CC(C)C1=C2N=C(C=C(N2N=C1)NCC3=CC=CC=C3)NCCCCCCN
# In short: as §1
# [10] = compound: CC1=C(C2=C(C=C1)C(=O)C3=CC=CC=C3N2CCCN)C
# In short: as §1
# [11] = compound: C1=CC2=NC=CN=C2C=C1/C=C/3\C(=O)NC(=O)S3
# In short: as §1
# [12] = compound: C1=CC=C(C=C1)C2=NC(=C(N2)C3=CC=NC=C3)C4=CC(=C(C=C4)Cl)O
# In short: as §1
# [13] = compound: C1COCCN1CCN2C3=CC=CC=C3N=C2NC(=O)C4=CC(=CC=C4)[N+](=O)[O-] [IRAK-1-4 Inhibitor I]
# In short: as §1
# [14] = compound: C=CC(=O)N1CCC[C@@H](n2nc(-c3ccc(Oc4ccccc4)cc3)c3c(N)ncnc32)C1 [ibrutinib]
# In short: as §1
# [15] = compound: CC(C)(C)Cn1c(N)nc2ccc(-c3[nH]c(C(C)(C)C)nc3-c3ccc(F)cc3)nc21 [ralimetinib]
# In short: as §1
# [16] = compound: CC(C)C[C@@H](C=O)NC(=O)[C@H](CC(C)C)NC(=O)[C@H](CC(C)C)NC(=O)OCc1ccccc1
# In short: as §1
# [17] = compound: CC(C)N(C[C@H]1O[C@@H](n2cnc3c(N)ncnc32)[C@H](O)[C@@H]1O)[C@H]1C[C@@H](CCc2nc3cc(C(C)(C)C)ccc3[nH]2)C1 [pinometostat]
# In short: as §1
# [18] = compound: CC1=C(C(CC(=O)N1)C2=CC=C(C=C2)C(F)(F)F)C(=O)NC3=C(C=C4C(=C3)C=NN4)F
# In short: as §1
# [19] = compound: C1=CC(=C(C=C1Cl)C2=NC3=NC=CN=C3C(=N2)NC4=CC=NC=C4)F
# In short: as §1
# [20] = compound: CC(C)(O)CC(=O)NCCn1ccc2ncnc(Nc3ccc(Oc4cccc(C(F)(F)F)c4)c(Cl)c3)c21
# In short: as §1
# UniProt Q12824, sequence (Q12824 whole entry, looked up): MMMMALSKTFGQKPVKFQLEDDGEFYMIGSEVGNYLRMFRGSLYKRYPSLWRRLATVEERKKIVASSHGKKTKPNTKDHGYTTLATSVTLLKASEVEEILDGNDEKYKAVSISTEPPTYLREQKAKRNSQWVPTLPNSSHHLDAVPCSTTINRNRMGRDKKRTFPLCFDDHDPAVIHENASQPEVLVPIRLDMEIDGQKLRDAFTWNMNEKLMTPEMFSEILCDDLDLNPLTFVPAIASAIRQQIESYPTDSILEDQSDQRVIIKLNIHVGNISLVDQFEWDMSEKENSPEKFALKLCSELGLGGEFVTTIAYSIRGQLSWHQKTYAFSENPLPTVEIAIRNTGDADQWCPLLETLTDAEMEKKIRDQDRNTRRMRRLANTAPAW
# UniProt P36897, sequence (P36897 whole entry, looked up): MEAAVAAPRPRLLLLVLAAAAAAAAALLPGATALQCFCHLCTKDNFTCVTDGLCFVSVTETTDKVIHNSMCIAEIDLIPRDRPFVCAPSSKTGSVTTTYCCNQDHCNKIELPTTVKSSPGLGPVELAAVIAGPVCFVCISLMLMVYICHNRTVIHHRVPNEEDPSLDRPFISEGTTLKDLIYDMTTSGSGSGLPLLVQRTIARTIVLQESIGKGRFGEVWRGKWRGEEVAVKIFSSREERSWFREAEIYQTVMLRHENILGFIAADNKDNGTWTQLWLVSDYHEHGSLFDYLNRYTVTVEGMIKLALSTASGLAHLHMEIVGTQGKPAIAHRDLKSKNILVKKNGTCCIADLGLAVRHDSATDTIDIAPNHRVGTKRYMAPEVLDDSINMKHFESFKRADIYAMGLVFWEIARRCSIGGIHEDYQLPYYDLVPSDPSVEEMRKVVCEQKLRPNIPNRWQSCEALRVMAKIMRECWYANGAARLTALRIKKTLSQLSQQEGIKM
# UniProt O94901, sequence (O94901 whole entry, looked up): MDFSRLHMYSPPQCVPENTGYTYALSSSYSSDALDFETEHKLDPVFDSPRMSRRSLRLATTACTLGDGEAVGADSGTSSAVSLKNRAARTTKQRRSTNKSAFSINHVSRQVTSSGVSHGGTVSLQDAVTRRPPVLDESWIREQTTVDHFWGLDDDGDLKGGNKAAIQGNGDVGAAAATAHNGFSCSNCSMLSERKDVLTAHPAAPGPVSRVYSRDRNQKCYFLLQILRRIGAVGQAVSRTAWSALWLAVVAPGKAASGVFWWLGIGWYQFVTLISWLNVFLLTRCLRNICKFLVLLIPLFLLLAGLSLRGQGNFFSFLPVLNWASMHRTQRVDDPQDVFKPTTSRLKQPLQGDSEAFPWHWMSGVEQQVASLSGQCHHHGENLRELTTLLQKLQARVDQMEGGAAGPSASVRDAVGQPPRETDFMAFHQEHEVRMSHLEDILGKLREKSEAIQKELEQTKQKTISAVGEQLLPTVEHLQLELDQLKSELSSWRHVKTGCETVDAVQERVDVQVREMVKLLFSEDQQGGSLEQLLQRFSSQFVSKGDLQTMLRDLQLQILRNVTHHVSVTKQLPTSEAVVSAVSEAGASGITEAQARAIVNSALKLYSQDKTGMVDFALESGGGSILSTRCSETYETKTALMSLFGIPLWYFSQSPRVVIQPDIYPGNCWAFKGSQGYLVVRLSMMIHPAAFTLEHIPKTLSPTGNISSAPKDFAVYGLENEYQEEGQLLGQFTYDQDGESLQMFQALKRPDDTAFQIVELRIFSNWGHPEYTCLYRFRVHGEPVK
# UniProt Q9NY26, sequence (Q9NY26 whole entry, looked up): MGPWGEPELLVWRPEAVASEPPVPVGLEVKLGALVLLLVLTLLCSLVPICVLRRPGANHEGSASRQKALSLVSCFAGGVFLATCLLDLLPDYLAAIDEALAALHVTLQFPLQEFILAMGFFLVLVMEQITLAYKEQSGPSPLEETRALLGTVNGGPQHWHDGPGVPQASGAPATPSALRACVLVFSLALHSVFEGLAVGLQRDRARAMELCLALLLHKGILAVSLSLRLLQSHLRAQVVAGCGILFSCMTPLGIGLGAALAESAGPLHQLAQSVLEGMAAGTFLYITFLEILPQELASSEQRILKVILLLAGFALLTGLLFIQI
# UniProt Q9UL54, sequence (Q9UL54 whole entry, looked up): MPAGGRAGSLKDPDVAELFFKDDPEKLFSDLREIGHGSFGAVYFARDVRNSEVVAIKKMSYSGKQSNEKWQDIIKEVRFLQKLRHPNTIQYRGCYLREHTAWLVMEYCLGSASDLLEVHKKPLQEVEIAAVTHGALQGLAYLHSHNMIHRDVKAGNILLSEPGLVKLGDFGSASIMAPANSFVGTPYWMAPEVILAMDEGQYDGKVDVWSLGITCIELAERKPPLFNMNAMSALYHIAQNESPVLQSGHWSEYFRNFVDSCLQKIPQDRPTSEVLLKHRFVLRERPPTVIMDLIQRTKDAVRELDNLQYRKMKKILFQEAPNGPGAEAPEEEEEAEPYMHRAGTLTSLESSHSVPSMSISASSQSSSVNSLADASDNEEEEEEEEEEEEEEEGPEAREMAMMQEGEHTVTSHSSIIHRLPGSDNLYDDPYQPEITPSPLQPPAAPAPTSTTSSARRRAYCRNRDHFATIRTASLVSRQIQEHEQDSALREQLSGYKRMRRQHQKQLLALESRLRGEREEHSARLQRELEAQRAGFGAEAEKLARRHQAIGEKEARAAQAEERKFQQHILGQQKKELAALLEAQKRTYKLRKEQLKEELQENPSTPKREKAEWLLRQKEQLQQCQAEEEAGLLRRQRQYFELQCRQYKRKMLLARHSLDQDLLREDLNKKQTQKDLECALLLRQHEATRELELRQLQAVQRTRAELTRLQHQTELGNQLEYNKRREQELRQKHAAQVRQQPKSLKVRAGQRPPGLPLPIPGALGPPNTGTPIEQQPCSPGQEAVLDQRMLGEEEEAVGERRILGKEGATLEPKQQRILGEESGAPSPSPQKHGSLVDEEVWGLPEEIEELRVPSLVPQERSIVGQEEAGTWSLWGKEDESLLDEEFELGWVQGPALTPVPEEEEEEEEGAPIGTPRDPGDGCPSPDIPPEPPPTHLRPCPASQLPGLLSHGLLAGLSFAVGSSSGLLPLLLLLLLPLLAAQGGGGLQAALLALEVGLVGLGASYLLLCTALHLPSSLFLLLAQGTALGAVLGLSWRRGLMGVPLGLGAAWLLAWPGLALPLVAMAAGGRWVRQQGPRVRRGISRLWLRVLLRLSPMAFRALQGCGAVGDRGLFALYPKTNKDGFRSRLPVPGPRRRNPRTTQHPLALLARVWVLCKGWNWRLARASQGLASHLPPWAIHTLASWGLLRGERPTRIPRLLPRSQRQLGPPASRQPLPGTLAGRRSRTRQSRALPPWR
# UniProt Q8N9U0, sequence (Q8N9U0 whole entry, looked up): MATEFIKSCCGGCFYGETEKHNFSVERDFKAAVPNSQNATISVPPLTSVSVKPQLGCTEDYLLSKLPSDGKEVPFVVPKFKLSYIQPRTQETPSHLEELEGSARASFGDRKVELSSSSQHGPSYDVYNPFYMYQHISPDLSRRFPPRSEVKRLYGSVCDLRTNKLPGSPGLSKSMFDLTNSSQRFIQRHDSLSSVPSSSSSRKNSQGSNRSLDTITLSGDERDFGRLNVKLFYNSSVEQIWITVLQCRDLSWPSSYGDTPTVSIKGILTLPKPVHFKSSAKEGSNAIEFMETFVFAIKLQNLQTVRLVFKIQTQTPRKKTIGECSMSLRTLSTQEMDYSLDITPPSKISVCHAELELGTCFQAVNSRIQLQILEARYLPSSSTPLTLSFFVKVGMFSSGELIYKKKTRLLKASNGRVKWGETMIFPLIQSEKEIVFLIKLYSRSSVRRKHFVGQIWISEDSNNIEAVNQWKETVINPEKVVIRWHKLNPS
# UniProt Q56A73, sequence (Q56A73 whole entry, looked up): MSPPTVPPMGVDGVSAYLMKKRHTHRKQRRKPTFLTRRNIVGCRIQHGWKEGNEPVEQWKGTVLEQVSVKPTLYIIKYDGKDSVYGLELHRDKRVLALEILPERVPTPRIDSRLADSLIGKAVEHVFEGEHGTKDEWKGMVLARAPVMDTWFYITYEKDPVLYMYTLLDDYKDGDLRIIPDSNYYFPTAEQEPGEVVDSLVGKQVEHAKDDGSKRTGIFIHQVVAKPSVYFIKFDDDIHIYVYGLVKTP
# UniProt P20226, sequence (P20226 whole entry, looked up): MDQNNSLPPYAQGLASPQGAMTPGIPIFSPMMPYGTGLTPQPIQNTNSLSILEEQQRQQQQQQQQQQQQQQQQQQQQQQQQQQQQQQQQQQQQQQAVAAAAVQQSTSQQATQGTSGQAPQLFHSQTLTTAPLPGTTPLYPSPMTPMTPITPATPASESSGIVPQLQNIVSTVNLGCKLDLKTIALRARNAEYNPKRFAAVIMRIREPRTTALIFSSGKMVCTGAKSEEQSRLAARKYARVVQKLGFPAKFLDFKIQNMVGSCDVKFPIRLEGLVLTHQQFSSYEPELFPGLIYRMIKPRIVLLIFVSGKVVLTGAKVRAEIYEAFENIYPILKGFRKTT
# UniProt Q9H4I9, sequence (Q9H4I9 whole entry, looked up): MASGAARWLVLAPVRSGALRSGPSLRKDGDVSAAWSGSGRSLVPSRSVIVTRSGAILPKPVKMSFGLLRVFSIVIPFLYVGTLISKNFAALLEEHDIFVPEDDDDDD
# UniProt Q96NT5, sequence (Q96NT5 whole entry, looked up): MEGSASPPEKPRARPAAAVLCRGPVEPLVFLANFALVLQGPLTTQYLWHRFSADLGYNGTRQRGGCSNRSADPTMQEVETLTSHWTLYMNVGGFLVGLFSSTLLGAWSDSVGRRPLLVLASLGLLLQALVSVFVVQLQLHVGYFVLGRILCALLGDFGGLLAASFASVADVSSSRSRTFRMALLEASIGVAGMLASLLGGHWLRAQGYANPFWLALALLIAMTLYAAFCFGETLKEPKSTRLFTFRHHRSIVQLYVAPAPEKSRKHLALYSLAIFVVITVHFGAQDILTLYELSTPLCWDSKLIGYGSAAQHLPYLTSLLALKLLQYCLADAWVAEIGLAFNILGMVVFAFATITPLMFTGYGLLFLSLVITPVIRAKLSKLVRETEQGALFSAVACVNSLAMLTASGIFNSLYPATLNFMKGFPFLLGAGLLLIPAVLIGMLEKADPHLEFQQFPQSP
Target,log2 fold change [1],log2 fold change [2],log2 fold change [3],log2 fold change [4],log2 fold change [5],log2 fold change [6],log2 fold change [7],log2 fold change [8],log2 fold change [9],log2 fold change [10],log2 fold change [11],log2 fold change [12],log2 fold change [13],log2 fold change [14],log2 fold change [15],log2 fold change [16],log2 fold change [17],log2 fold change [18],log2 fold change [19],log2 fold change [20]
SLC46A1 (UniProt Q96NT5),0.094,-0.017,-0.054,-0.042,0,-0.193,0.091,-0.008,-0.04,-0.049,–,–,–,–,–,–,–,–,–,–
TENT5C (UniProt Q5VWP2),-0.117,–,0.087,–,–,-0.025,-0.017,–,0.18,-0.014,0.023,-0.104,0.136,0.008,-0.119,0.03,-0.028,-0.018,–,–
SPAG9 isoform 4 (UniProt O60271),0.019,0.048,-0.087,-0.103,0.04,0.03,0.119,0.14,-0.202,-0.243,-0.065,0.272,-0.027,0.349,0.191,0.049,0.061,-0.003,–,–
SYNE2 isoform 2 (UniProt Q8WXH0),0.405,-0.672 (active),-0.301,0.084,0.001,-0.045,0.029,0.059,0.078,0.044,-0.027,-0.007,0.046,-0.037,0.01,0.059,-0.024,0,–,–
SLC39A1 (UniProt Q9NY26),0.123,–,0.053,–,–,–,–,–,-1.06 (active),–,–,–,–,–,–,–,–,–,–,–
SRCAP (UniProt Q6ZRS2),0.039,–,0.031,–,–,0.059,-0.254,–,0.046,0.103,0.117,-0.191,-0.42 (active),0,0.036,0.12,0.037,0.078,–,–
SPIN4 (UniProt Q56A73),-0.125,–,0.116,–,–,–,–,–,-0.079,–,–,–,0.07,–,–,–,0.051,–,–,–
SMARCB1 (UniProt Q12824),–,–,–,–,–,0.038,0.025,–,–,-0.031,–,–,-0.082,–,–,–,0.179,–,–,–
SMDT1 (UniProt Q9H4I9),–,0.012,–,0.044,0.044,0.01,0.036,-0.026,–,0.027,0.067,–,0.039,0.036,–,–,-0.043,–,-0.032,-0.012
SP2 (UniProt Q02086),–,0,–,0.229,0.095,–,–,-0.472,–,–,–,–,-0.126,–,–,–,0.212,–,–,–
SNRK (UniProt Q9NRH2),–,–,–,–,–,–,–,–,–,–,–,–,-0.126,–,–,–,-0.087,–,–,–
SUN1 isoform 9 (UniProt O94901),0.055,0.037,0.032,0.066,0.066,0.057,0.094,-0.114,-0.149,-0.05,–,-0.052,-0.028,–,0.067,0.042,0.128,0.127,-0.346 (active),0.115
TC2N (UniProt Q8N9U0),–,0.038,–,0.362,0.054,0.042,-0.004,-0.486,–,0.014,–,-0.021,–,–,-0.036,0.028,–,-0.364,–,–
TACC2 (UniProt O95359),-0.219,0.008,0.06,0.005,0.014,0.014,-0.026,0.054,-0.205,0.058,0.075,-0.128,–,-0.058,0.108,-0.007,–,0.069,–,–
TGFBR1 isoform 2 (UniProt P36897),-0.012,0.084,-0.051,-0.072,0.004,-0.019,0.047,0.329 (active),0.025,0.019,0.043,0.161,-0.004,0.006,0.072,0.049,-0.047,-0.022,–,-0.043
TBP (UniProt P20226),–,-0.016,–,0.073,-0.058,0.018,0.157,0.091,–,0.528 (active),0.041,0.012,0.018,-0.029,-0.016,-0.002,-0.019,-0.046,0.027,0.036
SLC39A11 (UniProt Q8N1S5),-0.042,-0.009,0.05,0.043,0.053,-0.144,0.019,0.051,-0.117,0.07,0.009,0.07,0.092,0.066,0.012,-0.051,-0.085,-0.024,–,–
TDP1 (UniProt Q9NUW8),0.141,–,–,–,–,–,–,–,0.156,–,–,–,–,–,–,–,–,–,–,–
TAOK2 (UniProt Q9UL54),-0.043,–,0.156,–,–,-0.014,0.029,–,0.083,0.127,–,0.029,-0.132,–,0.09,0.001,0.031,-0.044,-0.019,-0.041
STK17B (UniProt O94768),0.128,–,0.072,–,–,–,–,–,-0.262,–,-0.169,–,-0.12,-0.235,–,–,0.033,–,–,–
TM7SF3 (UniProt Q9NS93),-0.073,0.053,0.03,-0.101,0.061,0.001,0.123,0.055,-0.485 (active),0.057,0.034,0.02,-0.06,0.014,-0.068,0.01,-0.036,0.016,–,–
